# Laboratory results as given in the supplement of paper PMC4466140.
# B1: unnamed (peptide)
# chain: RVRKTHVPASKRPSG
# Target: CaNbp2
# Experiment: SPOT peptide array binding signal intensity (averaged, normalized) (arbitrary units (background-subtracted, floor 0; scale differs between SH3 domains)); higher = stronger binding of the SH3 domain to the peptide
# Procedure, shortened: (§1)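 Binding signal refers to normalized, background-subtracted spot intensity averaged over replicates, expressed in arbitrary units that differ between domains. GST-fused SH3 domains from four yeast species were incubated at 10 μg/ml overnight at 4°C on cellulose membranes of synthetic 15-mer peptides with cysteines replaced by serines. Bound protein was detected with anti-GST antibody, an HRP anti-mouse secondary and luminol, and quantified with Genespotter.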
row,Binder,SPOT peptide array binding signal intensity
1,B1,216

# Target: CaRvs167
# Experiment: as above
# Procedure, shortened: as §1
row,Binder,SPOT peptide array binding signal intensity
1,B1,1

# Target: CaRvs167-3
# Experiment: as above
# Procedure, shortened: as §1
row,Binder,SPOT peptide array binding signal intensity
1,B1,7.25

# Target: CaSho1
# Experiment: as above
# Procedure, shortened: as §1
row,Binder,SPOT peptide array binding signal intensity
1,B1,89

# Target: CaSla1-D1-D2
# Experiment: as above
# Procedure, shortened: as §1
row,Binder,SPOT peptide array binding signal intensity
1,B1,112

# Target: CaSla1-D3
# Experiment: as above
# Procedure, shortened: as §1
row,Binder,SPOT peptide array binding signal intensity
1,B1,≤ 0

# Target: ScAbp1
# Experiment: as above
# Procedure, shortened: as §1
row,Binder,SPOT peptide array binding signal intensity
1,B1,15.5

# Target: ScBbc1
# Experiment: as above
# Procedure, shortened: as §1
row,Binder,SPOT peptide array binding signal intensity
1,B1,15.5

# Target: ScBem1-D1
# Experiment: as above
# Procedure, shortened: as §1
row,Binder,SPOT peptide array binding signal intensity
1,B1,51

# Target: ScBzz1-D1
# Experiment: as above
# Procedure, shortened: as §1
row,Binder,SPOT peptide array binding signal intensity
1,B1,7.5

# Target: ScBzz1-D2
# Experiment: as above
# Procedure, shortened: as §1
row,Binder,SPOT peptide array binding signal intensity
1,B1,≤ 0

# Target: ScCyk3
# Experiment: as above
# Procedure, shortened: as §1
row,Binder,SPOT peptide array binding signal intensity
1,B1,51

# Target: ScFus1
# Experiment: as above
# Procedure, shortened: as §1
row,Binder,SPOT peptide array binding signal intensity
1,B1,117

# Target: ScHof1
# Experiment: as above
# Procedure, shortened: as §1
row,Binder,SPOT peptide array binding signal intensity
1,B1,1

# Target: ScHse1
# Experiment: as above
# Procedure, shortened: as §1
row,Binder,SPOT peptide array binding signal intensity
1,B1,469

# Target: ScLsb1
# Experiment: as above
# Procedure, shortened: as §1
row,Binder,SPOT peptide array binding signal intensity
1,B1,4.5

# Target: ScLsb2
# Experiment: as above
# Procedure, shortened: as §1
row,Binder,SPOT peptide array binding signal intensity
1,B1,7

# Target: ScLsb3
# Experiment: as above
# Procedure, shortened: as §1
row,Binder,SPOT peptide array binding signal intensity
1,B1,420

# Target: ScLsb4
# Experiment: as above
# Procedure, shortened: as §1
row,Binder,SPOT peptide array binding signal intensity
1,B1,5

# Target: ScMyo3
# Experiment: as above
# Procedure, shortened: as §1
row,Binder,SPOT peptide array binding signal intensity
1,B1,2

# Target: ScMyo5
# Experiment: as above
# Procedure, shortened: as §1
row,Binder,SPOT peptide array binding signal intensity
1,B1,1.5

# Target: ScNbp2
# Experiment: as above
# Procedure, shortened: as §1
row,Binder,SPOT peptide array binding signal intensity
1,B1,91.5

# Target: ScPex13
# Experiment: as above
# Procedure, shortened: as §1
row,Binder,SPOT peptide array binding signal intensity
1,B1,≤ 0

# Target: ScRvs167
# Experiment: as above
# Procedure, shortened: as §1
row,Binder,SPOT peptide array binding signal intensity
1,B1,2.17

# Target: ScSho1
# Experiment: as above
# Procedure, shortened: as §1
row,Binder,SPOT peptide array binding signal intensity
1,B1,230

# Target: ScSla1-D1-D2
# Experiment: as above
# Procedure, shortened: as §1
row,Binder,SPOT peptide array binding signal intensity
1,B1,510

# Target: ScSla1-D3
# Experiment: as above
# Procedure, shortened: as §1
row,Binder,SPOT peptide array binding signal intensity
1,B1,8.5

# Target: SpAbp1-D1
# Experiment: as above
# Procedure, shortened: as §1
row,Binder,SPOT peptide array binding signal intensity
1,B1,249

# Target: SpBbc1
# Experiment: as above
# Procedure, shortened: as §1
row,Binder,SPOT peptide array binding signal intensity
1,B1,≤ 0

# Target: SpBzz1-D1
# Experiment: as above
# Procedure, shortened: as §1
row,Binder,SPOT peptide array binding signal intensity
1,B1,41
